Screen size: about 48,000 compounds; about 13,000 (27%) showed an effect of 50% or more. The list shows a part of the results.
test system: Wolbachia pipientis; test: Anti-Wolbachia Cell-Based Screen; assay type: functional; parameters: scale not given: in the data most compounds retested in dose-response had high values; details: 5 µM

Structure (SMILES) | Percent Effect [%]
OC(CN1CCCc2ccc(F)cc21)Cn1cccn1 (stereo not drawn) | -5.11
Cc1cc(CNC2CCc3nc(C(C)C)nn3C2)on1 (stereo not drawn) | 128.3
CCNC(=O)[C@@H]1C[C@H](n2cc(CC3CCCCC3)nn2)CN1 | 16.21
CCC(=O)Nc1ccc2c(c1)CN(C(=O)c1ccco1)CC2 | 20.51
CC1(c2ccccc2)CCC(=O)N(CCN2CCCOC2=O)C1 (stereo not drawn) | -2.659
CCN(Cc1cccc2c1OCO2)C(=O)NCc1ccccn1 | 102.4
O=C(C[S+]([O-])Cc1cccc(C(F)(F)F)c1)NC1CCCC1 (stereo not drawn) | -0.5467
CN(C)C(=O)C1CCN(c2cncc(-n3cccn3)n2)CC1 | 6.063
CC(C)c1nc(C(=O)NCCn2ccnc2)nn1-c1cccc(F)c1 | 0.4969
CCCOCC(=O)Nc1ncc(I)cc1C | -6.497
Cc1ccc(CN(C)C(=O)NCC(=O)NC(C)(C)C)s1 | -5.904
COc1cc(NC(=O)N(C)CC2CC2)ncn1 | -6.401
O=S(=O)(NCCc1ccccc1F)N1CCOCC1 | 104.5
Cc1cnn(C2CCCN(C(=O)Cc3ccc(C)s3)C2)c1 (stereo not drawn) | 107.6
CN(Cc1noc2c1CCCC2)C(=O)Cn1cnc2ccccc2c1=O | 0.7727
CN(C)c1ccc(NC(=O)CN2CCS(=O)(=O)CC2)cn1 | 10.44
CSCCC(=O)N1C[C@@H](C)[C@](O)(C(C)C)C1 | 109.4
Cc1cc(C(F)(F)F)cc(=O)n1CCCn1cnnn1 | -2.026
O=C(O)C(F)(F)F.O=C(c1ccsc1)N1CCO[C@@H]2CN(Cc3ccco3)CC[C@@H]2C1 | 99.14
C[C@@H]1CN(C(=O)CCCN2CCOCC2)C[C@@]1(O)C1CC1 | -18.09
Cc1nnc([C@H]2C[C@H]3OCC[C@H]3N(S(=O)(=O)C3CC3)C2)o1 | 7.121
CCc1nc(C2CCCN(C(=O)c3cccc(C(N)=O)c3)C2)no1 (stereo not drawn) | 115.3
CN(C)c1nccc(N(C)Cc2nc3ccccc3n2C)n1 | -8.65
O=C1COc2cc(S(=O)(=O)NCCC3=CCCCC3)c(Br)cc2N1 | 12.05
CCN1CCC(CC(=O)NCC(O)c2cccc(OC)c2)CC1 (stereo not drawn) | 5.929
CN(CC(F)(F)F)C(=O)CNC(=O)Cc1ccccc1O | -0.134

Structure (SMILES) | Percent Effect [%]
CCS(=O)(=O)N1CCC(c2nnc(CN3CCCCC3)n2C)CC1 | -11.51
CSc1ccccc1C(C(=O)O)N1CCN(Cc2ccccn2)CC1 (stereo not drawn) | 5.13
CCc1nnc2n1CCN(CC(O)CN1CCC(C)CC1)C2 (stereo not drawn) | -4.838
Cc1ccsc1CN(CCN(C)C)C(=O)c1cc2ccccc2[nH]1 | -9.122
CO[C@H]1COCCN(C(=O)c2cc(C)oc2C(F)(F)F)C1 | -0.5452
Cc1c(C(=O)NCCC(=O)N2CCCC2)oc2c(F)cccc12 | 5.296
CCN(CC)c1ncccc1CNCc1cc2ccccc2s1 | 111.2
O=C1CC[C@H](C(=O)N(CCc2ccccc2)C2CCOC2)N1 (stereo partly drawn) | -17.91
CCCN1CC(C(=O)Nc2ccccn2)CC1=O (stereo not drawn) | -15.01
CC(C)Oc1ccc(CSc2nnc(CN3CCCC3=O)o2)cc1 | -8.061
Cn1cc(CCCN2CCN(C(=O)c3cccc(O)c3)CC2)cn1 | -1.766
CCNC(=O)C1CCCN(Cn2nc(C(C)(C)C)ccc2=O)C1 (stereo not drawn) | 2.332
CCc1cc(C(=O)N2CCCC(c3[nH]ncc3S(C)(=O)=O)C2)no1 (stereo not drawn) | 122.4
CNS(=O)(=O)c1ccsc1C(=O)OC | 1.281
Cc1ccc(-c2cc(C(=O)NCCC3=CCCCC3)[nH]n2)o1 | 9.696
CCN(CC)CC1CN(Cc2ccc(C)s2)Cc2nccn2C1.O=C(O)C(F)(F)F.O=C(O)C(F)(F)F (stereo not drawn) | -7.962
CC(C)C[C@H](N)COc1cccc(F)c1Oc1ccc(Cl)cc1 | 75.53
O=C(NCCc1ccncc1)c1cccnc1OCC(F)(F)F | 113.2
CN(CCOc1cccc(F)c1)Cc1nc2c(cnn2C)c(=O)[nH]1 | 123
OC(COCc1cccs1)CN1CCC(c2ccn[nH]2)CC1 (stereo not drawn) | -8.119
CCc1ccc(NC(=O)C2OC(c3cccs3)=NN2C(C)=O)cc1 (stereo not drawn) | 3.495
Cn1cc(Br)cc1C(=O)NCC(C)(O)c1ccsc1 (stereo not drawn) | -10.72
Cc1noc(C)c1CN1C[C@H](OCC2CCN(C)CC2)[C@H]2COC[C@H]21.O=C(O)C(F)(F)F.O=C(O)C(F)(F)F | 122.2
Cc1cnc(C(=O)N2CCC3(CC2)CC(c2ccncc2)C(=O)N3)cn1 (stereo not drawn) | -2.987
O=C(NCCc1nc2ccccc2s1)c1coc(CN2CCOCC2)c1 | -17.38
CNC(=O)CS(=O)(=O)C1CCN(S(=O)(=O)c2ccccc2Cl)CC1 | 17.8

Structure (SMILES) | Percent Effect [%]
COC(=O)N1CCCC(NC(=O)NCc2nc(C)cs2)C1 (stereo not drawn) | -5.295
CC(C)CN(c1cn[nH]c1)S(=O)(=O)c1cccc(C#N)c1 | -11.66
O=C(O)c1cc(S(=O)(=O)Nc2ccc(Cl)cc2)cc2c1OCCO2 | -1.351
CN(C)CCN1CCO[C@H]2CN(C(=O)N(C)C)C[C@H]21.O=C(O)C(F)(F)F.O=C(O)C(F)(F)F | 6.005
CC(=O)NCCNC(=O)c1ccc(C)c(-n2cccc2)c1 | 112.1
CC(C)=CCN1CCc2onc(-c3ccc(F)c(F)c3)c2C1 | -6.636
CCOC(=O)c1coc(N2CCN(Cc3ccc(C)cc3)C(=O)C2)n1 | -18.23
CC(NCCCC#N)c1ccc(-c2ccncc2)cc1 (stereo not drawn) | -12.76
CC(=O)N1CCC(n2ccc(-c3cnc(N4CCOCC4)nc3)n2)CC1 | 94.2
Cc1cc(O)nc(C2CCN(C(=O)CO)CC2)n1 | 98.46
COc1ccc(F)cc1C[S+]([O-])CC(=O)NCc1ccccc1 (stereo not drawn) | -20.74
Cc1nn(C)cc1CN1CCCC1c1cccc(Nc2nccs2)n1 (stereo not drawn) | 88.47
CN(c1ccncn1)C1CC2(CCN(C(=O)c3ccsc3)C2)C1 (stereo not drawn) | 9.271
Cn1cc(C(=O)N2CC[C@@]3(O)CCN(C4CCCCC4)C[C@H]3C2)cn1 | -10.98
O=C([C@@H]1Cc2[nH]cnc2CN1C(=O)NC1CCCCC1)N1CCCC1 | 6.906
CC(C)CCC(=O)NCc1ccc(N2CCCCC2)cc1 | 9.507
CC(C)CS(=O)(=O)N1CCC2(CN(c3cccc(F)c3)C(=O)CN2C)C1.O=C(O)C(F)(F)F (stereo not drawn) | 10.41
COC(=O)CN(C)C1CCc2ccccc21 (stereo not drawn) | -6.999
Cc1cccc(C(=O)N2CCn3cc(CNC(=O)CC4CC4)nc3C2)n1 | 2.995
Cc1ccc(C(=O)N2CCC(n3cc(CN)nn3)CC2)cc1F | 8.756
CC(NC(=O)N(C)Cc1ccc2c(c1)OCCO2)c1nncn1C (stereo not drawn) | -31.29
Cn1cc(S(=O)(=O)NCC(C)(O)c2ccsc2)cn1 (stereo not drawn) | 76.2
CCN(C)c1ncnc2c1CCN(C(=O)c1ccno1)CC2 | -25.29
CC(C)(O)CCc1cccc(C(=O)NCC2COCCO2)c1 (stereo not drawn) | 5.622
CN1[C@@H](c2ccccc2)[C@@H](C(=O)NCc2ccccn2)C[C@@]1(C)C(=O)O | 4.83
Cc1cnn(CC2CN(Cc3nc4ccccc4c(=O)[nH]3)CCO2)c1 (stereo not drawn) | 128.5

Structure (SMILES) | Percent Effect [%]
OCCN1CCN(Cc2cnc3c(-c4ccccc4)cnn3c2)CC1 | -3.434
Cc1nnc(NCC2(c3ccc(Cl)cc3Cl)CCOCC2)c(C#N)c1C | 25.06
C[C@@H]1CN(C(=O)c2ccncc2)CC[C@@]1(O)C1CCOCC1 | -11.61
Cc1ccc(OCCCC(=O)NC(C)c2ccc(S(N)(=O)=O)cc2)cc1 (stereo not drawn) | 31.07
COc1ccc(CN2CCc3c(CNC(=O)CC#N)nn(C)c3C2)cc1.O=C(O)C(F)(F)F.O=C(O)C(F)(F)F | 8.44
COc1cccc(CN(C)Cc2cc(C#N)ccc2F)c1OC | -16.49
N#Cc1ccc(SCCC(=O)N(Cc2cccnc2)C2CC2)cc1 | -7.889
O=C(Cc1cccs1)NCC(=O)Nc1cn[nH]c1 | -3.119
CC(NCCCn1cccn1)c1ccc(N2CCCS2(=O)=O)cc1 (stereo not drawn) | -2.983
O=C(CCN1CCc2[nH]nc(C(F)(F)F)c2C1)Nc1ccccc1 | -5.362
CCc1noc(C(C)N2CCN(CC(=O)N3CCOCC3)CC2)n1 (stereo not drawn) | 97.96
O=C(NCCN1CCCCC1)C(c1ccccc1)N1CCCC1 (stereo not drawn) | 103.1
CCNC(=O)[C@@H]1C[C@@H](NC(=O)Cc2ccccn2)CN1CCCSC | -3.005
Cc1nc(CO[C@@H]2CN(Cc3cnn(C)c3)[C@@H]3COC[C@@H]32)cs1.O=C(O)C(F)(F)F | -7.827
Cc1cnc(CN2CCN(c3ccnc(-c4ccccc4)n3)CC2)cn1 | 144.2
CCc1cc(C(=O)N2CCC3(CCCN(CC4CC4)C3=O)C2)cs1 (stereo not drawn) | 55.55
CCC[C@H]1CN(c2nccc(NCC)n2)C[C@@H]1NS(=O)(=O)N(C)C | 9.452
Cc1ncsc1CCN(C)C(=O)CN1CC2(CCNCC2)OC1=O | -5.863
Cc1cccc(C2CCCN2S(=O)(=O)N(C)C)n1 (stereo not drawn) | 98.12
O=S(=O)(NCC1CCN(c2cnccn2)CC1)c1c(F)cccc1F | -13.03
Cn1c(CN2CCOCC2)cc(=O)c(O)c1CN1CCCC1 | 100.1
CCOC(=O)N1CCN(CC(=O)Nc2nnc(C)s2)CC1 | -13.53
CS(=O)(=O)NC1CCCN(C(=O)NCc2cccc(F)c2)C1 (stereo not drawn) | 119.2
COCC(=O)N1Cc2ccnn2CC(COCCN(C)C)C1.O=C(O)C(F)(F)F.O=C(O)C(F)(F)F (stereo not drawn) | -12.14
CN(CCCc1cnn(C)c1)Cc1cc2n(n1)CCCNC2 | 97.92
